The structures appear in SMILES notation. Compounds without any hit were thinned out: in the full panel of roughly 83,000, 20% have a hit.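 Negative percent growth values reflect cell death: -40 means 40% of the cells present at the start died, and -100 means all died.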 Activity calls are given as the source filed them. Rule for the calls: active = growth percent below 10; inactive = the rest.

The assay has as its system NCI-H322M lung. The experiment in a line: NCI-60 one-dose screen, 48 h (100 = growth as untreated, 0 = no growth, -100 = all killed). Particulars: 10 µM unless noted.
For `CC(=O)O[C@H]1CC[C@]2(C)[C@H]3CC=C4[C@@H]5CC(C)(C)CC[C@]5(C(=O)OCC(COC(=O)C(Cl)Cl)(COC(=O)C(Cl)Cl)NC(=O)C(Cl)Cl)CC[C@@]4(C)[C@]3(C)CC[C@H]2C1(C)C`, the growth was 89.1% (inactive).

As for `Clc1ccc(Cl)c(N=Cc2ccc3c(c2)OCO3)c1`, the growth is 108% (inactive).

Consider `CCN(CC)c1ccc2c(cc1=O)[C@@H](NC(C)=O)CCc1cc(OC)c(OC)c(OC)c1-2`, for which the growth is 30.9% (inactive).

With `COc1ccc(CNc2c3ccccc3nc3ccc(OC)cc23)cc1`, the growth was 23.5% (inactive).

Take `NC(=O)c1ccc[n+](Cc2ccccc2)c1`: the growth was 104% (inactive).

Consider `N/N=C(\C(=N\N)c1ccccc1)c1ccccc1`, for which the growth is 94.6% (inactive).

With `CC1=C(O)C(=O)CC1`, the growth is 103% (inactive).

For the molecule `CCN(CC)CCCC(C)Nc1ccnc2ccc(Oc3ccccc3)cc12` (centres undefined), the growth was 72% (inactive).

`COc1cc2ncnc(Nc3ccc(S(=O)(=O)Nc4nccs4)cc3)c2cc1OCCCN1CCOCC1`: the growth was 102% (inactive).

`CC(=O)Cc1ccccn1`: the growth is 110% (inactive).

Regarding `CC1OC(n2c3ccccc3c3c4c(c5c6ccccc6[nH]c5c32)C(=O)N(CCN[C@H]2CCC[C@@H]2N)C4=O)CC(O)C1O` (some centres undefined), the growth is 54.2% (inactive).

Consider `O=C(C(=O)N1CCCC1)c1cn(CCCn2cc(C(=O)C(=O)N3CCCC3)c3cc(Br)ccc32)c2ccc(Br)cc12`, for which the growth was 82.3% (inactive).

For the molecule `CCCCCCCOc1cccc(/C=C2\N=C3SCCCN3C2=O)c1`, the growth is 101% (inactive).

For the molecule `COc1ccc(NC(=O)c2sc3c(=O)[nH]c(C(F)(F)F)nc3c2C)cc1`, the growth was 107% (inactive).

For the origin of these results see PubChem BioAssay (NCI).
